Assay results reported in PubChem BioAssay (NCATS).
Inconclusive results are not listed. Unmarked numbers belong to inactive results. Calls follow the shape of the dose curve; as a rule, active = well fitted inhibition curve with a large enough effect; inconclusive = small, poorly fitted or top-dose-only effect; inactive = flat fitted curve, though single readings scatter.

Assay: qHTS of Trypanosoma Brucei Inhibitors: LOPAC Validation (AID 624147); also: 0% is about no effect
Conditions: purified enzyme assay, luminescence, 45 min; series mostly up to 57.5 µM; activity change, negative = inhibition: at the top concentration
Outline: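 Activity of T. brucei pyruvate kinase was followed by Kinase-Glo Plus luminescence after the enzyme reacted 45 min at room temperature with 130 uM ADP (final) and substrate. Test compounds were added before ADP at multiple concentrations.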

Row | SMILES | activity change, negative = inhibition [%]
1 | NC(N)=NCCC[C@H](N)C(=O)O | -7.73
2 | CNCCC(Oc1ccc(C(F)(F)F)cc1)c1ccccc1 (stereo not given) | -9.65
3 | CC(CN1c2ccccc2Sc2ccccc21)N(C)C (stereo not given) | -12.3
4 | CN1CCN(C2Cc3ccccc3Sc3ccc(Cl)cc32)CC1 (stereo not given) | -6.29
5 | CC1=C(CC(=O)O)c2cc(F)ccc2/C1=C\c1ccc(S(C)(=O)=O)cc1 | -14.7
6 | OCc1cc(C(O)CNCCCCCCOCCCCc2ccccc2)ccc1O (stereo not given) | -12.1
7 | CN(C)CCCN1c2ccccc2Sc2ccc(Cl)cc21 | -5.71
8 | CSc1ccc2c(c1)C(N1CCN(C)CC1)Cc1ccccc1S2 (stereo not given) | -4.54
9 | N=c1c[n+](N2CCOCC2)[n-]o1 | -4.4
10 | CN(C)CC[C@@H](c1ccc(Cl)cc1)c1ccccn1 | 1.39
11 | Nc1cc(=O)[nH]c(N)n1 | -3.77
12 | CCN(CC)CCCC(C)Nc1c2ccc(Cl)cc2nc2ccc(OC)cc12 (stereo not given) | -11
13 | COc1ccc(Cl)cc1C(=O)NCCc1ccc(S(=O)(=O)NC(=O)NC2CCCCC2)cc1 | -6.14
14 | CCCn1cnc2c1c(=O)n(CCCCC(C)=O)c(=O)n2C | -5.26
15 | CC(CN(C)C)CN1c2ccccc2CCc2ccccc21 (stereo not given) | -10.3
